# S1P4 antag – antagonists of human S1P4 receptor | O95977 | S1P4-expressing cells, antagonist mode, reporter read-out | inhibition, % at 4.98 µM | 220,000 compounds, 0.26% hits; in the data active = inhibition above about 29%
# Target sequence (O95977 whole entry, looked up): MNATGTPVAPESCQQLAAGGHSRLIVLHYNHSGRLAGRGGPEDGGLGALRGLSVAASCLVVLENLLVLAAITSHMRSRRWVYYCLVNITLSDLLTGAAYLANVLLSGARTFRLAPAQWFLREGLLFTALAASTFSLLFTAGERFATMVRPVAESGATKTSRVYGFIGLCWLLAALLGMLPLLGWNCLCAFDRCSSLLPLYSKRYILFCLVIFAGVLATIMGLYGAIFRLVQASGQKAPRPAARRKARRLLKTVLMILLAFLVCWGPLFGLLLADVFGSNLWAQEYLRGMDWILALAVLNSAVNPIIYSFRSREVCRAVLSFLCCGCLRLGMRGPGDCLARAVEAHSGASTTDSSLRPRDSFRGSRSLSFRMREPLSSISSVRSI
# S1P3 antagonist – antagonists of human S1P3 receptor; AID 485; CHO S1P3 NFAT-BLA reporter, FRET fluorescence, antagonist mode; inhibition, % at 4.98 µM; 170,000 compounds, 0.27% hits; Q99500;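 active = inhibition above the plate cutoff, the mean inhibition of test wells on that plate plus 3 SD, cut at about 28% in these data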;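 also: cells challenged with S1P at its EC80 of 0.8 µM; blue over green emission ratio from cleaved BLA substrate after 4 h stimulation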
# S1P4 ag – agonists of human S1P4 receptor; AID 1509; activation, % at 4.98 µM; S1P4-expressing cell line, agonist reporter assay; 220,000 compounds, 0.35% hits; in the data active = activation above about 11%
# ROMK primary – modulates human ROMK potassium channel activity; 130,000 compounds, 2% hits; B-score at 10 µM; P48048; Tet-inducible ROMK, thallium flux fluorescence; actives lie on both sides; AID 1918;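 active = signal ratio slope over the read window, or its plate-corrected B-score, at least 3 SD from the plate mean, either direction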;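 also: B-score of the F/F0 ratio slope over 7 to 12 s after thallium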
# Target sequence (P48048 whole entry, looked up): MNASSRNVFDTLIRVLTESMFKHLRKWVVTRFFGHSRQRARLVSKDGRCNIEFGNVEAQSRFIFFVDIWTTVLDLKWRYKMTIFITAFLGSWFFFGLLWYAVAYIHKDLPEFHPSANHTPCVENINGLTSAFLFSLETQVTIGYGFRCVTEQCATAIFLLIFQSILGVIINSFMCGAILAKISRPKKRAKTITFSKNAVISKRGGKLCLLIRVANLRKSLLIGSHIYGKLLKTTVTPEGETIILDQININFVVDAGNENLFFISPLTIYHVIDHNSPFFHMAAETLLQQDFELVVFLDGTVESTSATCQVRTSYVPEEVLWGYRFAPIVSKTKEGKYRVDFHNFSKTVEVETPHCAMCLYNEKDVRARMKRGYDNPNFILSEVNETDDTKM
# RAM inhibit – yeast RAM network inhibition; S. cerevisiae dse1pr::URA3 reporter, 5-FOA growth OD615, 2 d; analog-sensitive cbk1-as2 kinase mutant strain; 190,000 compounds, 1.8% hits; inhibition, % at 50 µM;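 active = inhibition above a set limit, 3 SD over mean compound inhibition, cut at about 8.4% in these data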;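 also: inhibition rescues growth on 5-FOA so higher OD means more RAM inhibition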
# Cl transport mod – modulators of human KCC2 chloride dependent transport; Q9H2X9; KCC2 cells, thallium flux FluoZin-2 fluorescence; B-score of Tl+ flux slope (higher = more flux/activation; lower = inhibition) at 10 µM; 190,000 compounds, 2.2% hits; AID 1456;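 active = thallium flux slope and its plate-corrected score both differing from the plate sample mean at a set confidence after two filtering rounds, in either direction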;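 also: slope of fluorescence scaled to starting intensity during 10 to 20 s after thallium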
# KCC2 secondary – confirmation of human KCC2 transport modulators; 3,700 compounds, 15% hits; normalised thallium flux (F/F0 slope) at 10 µM; HEK293-KCC2, thallium flux, FluoZin2 fluorescence; hits give high values; shares compounds with Cl transport mod;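 active = thallium flux slope above the same plate's solvent-only control mean plus 3 SD; inconclusive = the two replicate wells disagree; inactive = no significant difference from solvent-only control wells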
# KCC2 bumet counter – thallium flux persisting under bumetanide in KCC2 cells, counter-screen secondary assay; shares compounds with Cl transport mod; HEK293-KCC2 + bumetanide/ouabain, thallium flux FluoZin2; hits give high values; normalized thallium flux at 10 µM; 3,700 compounds, 49% hits; AID 1714;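 active = thallium entry rate above the same plate's blocked-transporter control wells by more than 3 SD; inconclusive = the two repeat wells disagree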;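 also: raw slope of fluorescence over initial fluorescence between 10 and 20 s after thallium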
# KCC2 secondary2 – KCC2 (human) modulation, second secondary assay | shares compounds with Cl transport mod | HEK293-KCC2, thallium flux FluoZin2 fluorescence; actives lie on both sides; F/F0 rise rate, 10–20 s post-thallium | normalized thallium flux at 10 µM | 3,700 compounds, 23% hits | AID 1715;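 active = thallium flux slope more than 3 SD above or below the plate's solvent-only control mean, mostly below; inconclusive = the two repeat wells disagreed; inactive = no significant shift from solvent-only controls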
# HEK293 Tl flux – parental HEK flux effect, counter-screen. thallium flux rate (normalised fluorescence) at 10 µM. 3,700 compounds, 46% hits. HEK293 parental cells, thallium flux FluoZin2, ouabain; baseline-ratio fluorescence slope, 10–20 s after thallium. shares compounds with Cl transport mod;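 active = thallium flux rate significantly above the same plate's solvent-only control wells, beyond their mean plus 3 SD; inconclusive = the two replicate wells gave conflicting results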
# KCC2 ouabain – KCC2 (human) modulation, ouabain retest; 3,700 compounds, 48% hits; HEK293-KCC2, thallium flux FluoZin2 fluorescence; bidirectional: low = inhibitor, high = activator; raw Tl+ flux slope (below DMSO = inhibition, above = activation) at 10 µM; shares compounds with Cl transport mod;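 active = thallium flux slope beyond 3 SD from same-plate DMSO control mean in most replicates, usually higher, sometimes lower; inconclusive = repeat tests gave conflicting results; inactive = no significant difference from controls in most replicates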;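 also: slope of initial-normalized fluorescence between seconds 10 and 20 after thallium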
# HEK counter2 – acts in parental HEK cells, second KCC2 counter-screen | shares compounds with Cl transport mod | HEK293 parental, thallium flux FluoZin-2 fluorescence slope | thallium flux slope at 10 µM | 3,700 compounds, 33% hits;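 active = thallium flux slope above the same plate's solvent-control mean plus 3 SD in both duplicate wells; inconclusive = duplicate wells that disagreed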;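 also: run without ouabain in cells lacking the KCC2 cotransporter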
# Numbers stand for hits; – = inactive; ? = inconclusive; · = not tested or not shown. In the library only some 5.1% were active in any assay of this set; here they are far more common.
SMILES,S1P4 antag,S1P3 antagonist,S1P4 ag,ROMK primary,RAM inhibit,Cl transport mod,KCC2 secondary,KCC2 bumet counter,KCC2 secondary2,HEK293 Tl flux,KCC2 ouabain,HEK counter2
Nc1sc(-c2ccccc2)cc1-c1n[nH]c(=S)n1C1CCCCC1,–,–,–,·,·,–,·,·,·,·,·,·
COC(=O)c1sccc1NC(=S)NCc1ccc(Cl)cc1,–,–,–,·,·,160,0.07,0.16,0.058,?,0.12,0.058
COc1ccc(-c2csc(NC(=O)c3ccccc3NS(=O)(=O)c3ccc(F)c(F)c3)n2)cc1,–,–,–,–,–,-4.55,0.00524,0.0111,–,?,0.0112,–
O=C(N1CCOCC1)n1nnc2ccccc21,–,–,–,·,–,7.5,–,?,–,–,–,–
Cc1ccc(NC(=O)c2c3c(nc4ccccc24)CCC3)cc1S(=O)(=O)N(C)C,–,–,–,–,–,–,·,·,·,·,·,·
CCOC(=O)C1(Cc2ccccc2C(F)(F)F)CCN(C2CCN(C(C)C)CC2)CC1,–,–,–,–,–,–,·,·,·,·,·,·
CCOC(=O)NC(=S)Nc1ccc(OC)cc1,–,–,–,–,–,15,–,0.021,–,0.016,?,0.017
Cc1nn2c(-c3cccc(NC(=O)CSc4nc5ccccc5o4)c3)nnc2c2ccccc12,–,–,–,–,–,–,·,·,·,·,·,·
S=c1[nH]nc(-c2cccs2)n1C1CCCCC1,–,–,–,·,·,11,–,0.016,–,0.013,0.026,?
Cc1ccccc1-n1c(-c2ccc3ccccc3n2)n[nH]c1=S,–,–,–,·,·,11,–,0.023,–,?,?,–
Clc1cccc(Nc2nc(-c3cccnc3)cs2)c1,–,–,–,–,–,–,·,·,·,·,·,·
CCOC(=O)NC(=O)CSc1ccc(C)cc1C,–,–,–,–,–,2.9,–,–,–,?,–,–
COc1ccccc1OCCOCCOc1c(C)cc(C)cc1Br,–,–,–,·,–,-5.4,–,–,–,–,–,–
CN=C1S/C(=C\c2ccc(N3CCOCC3)cc2C)C(=O)N1C,–,–,–,–,–,–,·,·,·,·,·,·
Fc1ccc(NC(=S)Nc2ccc3nccnc3c2)cc1,–,–,–,–,–,–,·,·,·,·,·,·
Cc1ccc2cc(C)c3nnc(SCc4ccc(C(=O)O)cc4)n3c2c1C,–,–,–,–,·,3.1,–,0.0087,–,0.011,–,0.013
COc1ccc(Sc2nc(-c3ccccc3)ncc2C(=O)O)cc1,–,–,–,–,–,–,·,·,·,·,·,·
ONC(=Nc1cccc(C(F)(F)F)c1)c1cccnc1,–,–,–,·,·,·,·,·,·,·,·,·
CC(=O)Nc1ccc(C(=O)OCc2ccc(Cl)cc2)cc1,–,·,–,–,–,–,·,·,·,·,·,·
O=C(N/N=C/c1ccncc1)C1C2CCCCCCC21 (stereo unspecified),–,–,–,–,–,–,·,·,·,·,·,·
O=C(Nc1nnc(-c2ccc(Cl)cc2)o1)C1CCCCC1,·,–,·,·,·,5.26,–,0.0217,–,0.0151,0.0285,0.018
CCNC(=O)/C(C#N)=C/c1c(N(Cc2ccccc2)Cc2ccccc2)nc2ccccn2c1=O,–,–,–,·,–,–,·,·,·,·,·,·
O=c1c2ccc(Cl)cc2nc(-c2ccc([N+](=O)[O-])cc2)n1O,–,–,–,–,–,57,0.012,0.092,0.059,0.065,0.079,0.042
O=S1(=O)c2ccccc2C(CCO)N1Cc1ccccc1 (stereo unspecified),·,·,·,·,·,–,·,·,·,·,·,·
Cc1cc(C)n(CC(=O)c2ccccc2)c(=O)c1C#N,–,·,–,–,–,–,–,–,–,–,–,–
SMILES,S1P4 antag,S1P3 antagonist,S1P4 ag,ROMK primary,RAM inhibit,Cl transport mod,KCC2 secondary,KCC2 bumet counter,KCC2 secondary2,HEK293 Tl flux,KCC2 ouabain,HEK counter2
CCOC(=O)Cc1csc(NC(=S)NC(=O)c2ccc(Cl)cc2)n1,–,·,–,–,–,10,–,0.043,0.042,0.042,0.058,0.02
Cc1ccc(C)c(N2CC(C(=O)O)CC2=O)c1 (stereo unspecified),–,–,–,–,–,–,·,·,·,·,·,·
Cc1nnc(SCC(=O)NC2CCCCC2C)s1 (stereo unspecified),–,–,–,–,–,–,·,·,·,·,·,·
O=C(Nc1nnc(-c2cccs2)o1)c1cc(-c2ccccc2)nc2ccccc12,–,–,–,–,–,68,0.016,0.078,–,0.043,0.061,0.015
Cc1cc(=O)[nH]c(SCC(=O)OCc2ccccc2)c1C#N,–,–,–,–,–,–,·,·,·,·,·,·
CCc1ccc(Nc2nnc(SCc3cc(=O)n4ccsc4n3)s2)cc1,–,·,–,–,–,-8.5,–,–,0.021,–,0.011,–
Cn1cc(SCC(=O)N2CCN(c3ccccc3)CC2)c2ccccc21,–,–,–,·,–,-5.2,–,–,0.023,–,0.014,–
Cc1ccc(NC(=S)N2CCN(Cc3ccccc3)CC2)cc1,–,–,–,–,–,–,·,·,·,·,·,·
O=C(NC(=S)Nc1ccccc1Cl)c1cncc(C#Cc2ccccc2)c1,–,–,–,·,·,12.5,–,0.0148,–,0.0109,–,?
CC1=C(C(=O)N(C)C)C(c2ccc(C)s2)NC(=S)N1 (stereo unspecified),–,–,–,·,–,–,·,·,·,·,·,·
COC(=O)c1sccc1NC(=S)N1CCC(C)CC1,–,·,–,–,–,·,–,–,–,–,–,–
COCC(=O)OCC(=O)Nc1cc(C)c(C)cc1[N+](=O)[O-],–,–,–,–,–,–,·,·,·,·,·,·
CCOC(=O)c1sc2nc(C)nc(SCC(=O)N(C)C3CCS(=O)(=O)C3)c2c1C (stereo unspecified),–,–,–,–,–,24,–,0.06,0.052,0.049,0.048,0.046
O=C(C(=O)N1CCN(c2ccc(F)cc2)CC1)c1c[nH]c2ccccc12,–,–,–,–,10,-3.5,–,–,0.025,–,?,–
O=C(CN1C(=O)NC2(CCCCCC2)C1=O)c1ccc2c(c1)OCCO2,–,–,–,–,–,·,–,0.014,–,?,–,–
Cc1cc(C)n2c(Br)c(CSc3nc4ccccc4s3)nc2n1,–,–,–,–,–,-3.7,–,–,0.027,0.0061,0.016,–
COc1ccc(Br)cc1CNC(=O)CCNC(=O)Cn1ccc2ccccc2c1=O,–,–,–,–,–,–,·,·,·,·,·,·
